Screening data: PubChem, several laboratories
Hits are enriched below; roughly 7% of the tested compounds scored in any of these assays.
AHR activator = activates the human aryl hydrocarbon receptor. P35869. AHR-responsive luciferase reporter cells, luminescence. activation, % at 5 µM. 320,000 compounds, 2.5% hits. AID 2796; in the data active means activation above about 47%;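 further: 0% = vehicle wells and 100% = reference agonist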
KLK7 zymogen act = activates the human kallikrein-7 zymogen | P49862 | purified proKLK7, EDANS-DABCYL substrate fluorescence; 100% is mature enzyme control, 0% vehicle | activation, % at 7 µM | 370,000 compounds, 0.9% hits;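 active means activation above the mean of all tested compounds plus 3 SD, computed per campaign excluding outliers beyond control limits, cut at about 13% in these data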
NR3A LBD binder = NR3A (human) ligand-binding domain modulation; NR3A LBD differential scanning fluorimetry, Tm shift; 0% = protein alone, 100% = glycine-bound protein; Tm shift relative to glycine control, % at 25 µM; 340,000 compounds, 2.5% hits;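 active means melting temperature shift of at least 10% of the positive control shift, at one fixed dose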
rCAG RNA binder = molecules binding r(CAG) RNA repeats | r(CAG) RNA repeat, TO-PRO-1 dye displacement fluorescence | inhibition, % at 3 µM | 370,000 compounds, 1.3% hits;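 active means inhibition above the plate cutoff, the mean of all test compounds on that plate plus 3 SD, cut at about 35% in these data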;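 further: 0% = DMSO alone and 100% = 100 µM mitoxantrone as full dye displacement; higher means more dye released from RNA so lower well fluorescence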
ADAM17 inh = inhibits human ADAM17. P78536. recombinant ADAM17, EDANS/DABCYL FRET peptide cleavage. inhibition, % at 6.95 µM. 370,000 compounds, 0.83% hits;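 active means inhibition above the mean of compounds lying between control limits plus 3 SD, set per campaign, cut at about 8.5% in these data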;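 further: 0% = DMSO-only wells as the low control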
Target sequence (P78536 215-824 limits assumed): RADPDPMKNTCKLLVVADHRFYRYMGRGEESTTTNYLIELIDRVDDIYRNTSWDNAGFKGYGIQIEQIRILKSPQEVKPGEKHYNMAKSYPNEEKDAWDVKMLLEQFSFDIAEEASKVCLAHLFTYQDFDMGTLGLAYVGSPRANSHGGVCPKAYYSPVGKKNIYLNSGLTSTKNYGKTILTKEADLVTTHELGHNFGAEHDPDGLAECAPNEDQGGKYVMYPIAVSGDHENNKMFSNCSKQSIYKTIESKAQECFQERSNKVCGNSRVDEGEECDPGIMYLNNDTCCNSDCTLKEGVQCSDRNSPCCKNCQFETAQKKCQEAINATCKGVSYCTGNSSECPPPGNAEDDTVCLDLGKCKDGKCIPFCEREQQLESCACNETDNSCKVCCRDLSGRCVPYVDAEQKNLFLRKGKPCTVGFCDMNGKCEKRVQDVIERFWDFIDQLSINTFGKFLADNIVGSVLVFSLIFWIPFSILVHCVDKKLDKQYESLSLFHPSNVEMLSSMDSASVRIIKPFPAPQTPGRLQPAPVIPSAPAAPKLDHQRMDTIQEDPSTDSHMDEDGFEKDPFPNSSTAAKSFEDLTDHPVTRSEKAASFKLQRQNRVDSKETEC
ADAM10 inh = ADAM10 inhibition, QFRET primary screen; O14672; recombinant ADAM10, EDANS/DABCYL FRET peptide cleavage, 3 h; inhibition, % at 7 µM; 370,000 compounds, 0.62% hits;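 active means inhibition above a per-campaign cutoff equal to the mean of compounds falling between control-based bounds plus 3 SD, cut at about 20% in these data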;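 further: 0% = DMSO wells while the 100% control is not disclosed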
rCAG binder conf = r(CAG) RNA repeat binding, confirmation. shares compounds with rCAG RNA binder. TO-PRO-1 dye displacement fluorescence. inhibition, % at 3 µM. 4,300 compounds, 70% hits;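 active means inhibition above a per-plate cutoff, the mean inhibition of sample wells plus 3 SD, cut at about 35% in these data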;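 further: loss of TO-PRO-1 fluorescence as compound displaces dye from 1x1 AA loop RNA; 0% = DMSO only wells and 100% = 100 µM mitoxantrone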
DNA CAG counter = disrupts DNA CAG TO-PRO-1 complex, flagging rCAG hits; shares compounds with rCAG RNA binder; d(CAG) DNA oligo TO-PRO-1 dye displacement, fluorescence; inhibition, % at 3 µM; 4,300 compounds, 94% hits; AID 652068;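 active means inhibition above its plate's cutoff, the mean test-well inhibition plus 3 SD, cut at about 4.8% in these data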;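 further: 0% = DNA dye mix with DMSO and 100% = 100 µM mitoxantrone; hits displace the dye from DNA and so lower well fluorescence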
dCAG dye DR = DNA CAG dye complex inhibition, dose response counter-screen; shares compounds with rCAG RNA binder; DNA CAG/GTC duplex TO-PRO-1 dye displacement fluorescence; IC50, µM; 250 compounds, 20% hits; in the data active means IC50 below about 10 µM
Numbers without * were called inactive; i = inactive; . = no result shown.

SMILES	AHR activator	KLK7 zymogen act	NR3A LBD binder	rCAG RNA binder	ADAM17 inh	ADAM10 inh	rCAG binder conf	DNA CAG counter	others
CCn1c2ccccc2c2cc(NC(=O)COC(=O)c3ccc(F)cc3Cl)ccc21	.	0	.	6	-3	-2	.	.
Cc1ccc(F)c(NC(=O)/C(C#N)=C(\O)c2ccc(C(C)(C)C)cc2)c1	1	0	3	89*	2	17	90*	61*
Cn1cc(C2NC(=O)c3ccccc3N2)c2ccccc21 (stereo not given)	.	0	1	10	-35	-143	.	.
COc1ccc(C(=O)NNC(=S)NC(=O)c2cc(-c3ccccc3)nc3ccccc23)cc1	4	0	14*	65*	2	9	79*	33*
COc1cccc(CNC(=O)[C@H]2CCCN2C(=O)[C@H]2CCCN2C(=O)N2CCCCC2)c1	.	0	.	2	-1	0	.	.
COc1ccc([C@@H]2CC=C(C(=O)O)[C@H](c3ccc(F)cc3)N2S(=O)(=O)c2ccc(Cl)cc2)cc1	-1	1	-1	58*	-3	5	47*	15*
Cc1cc(C)nc(SCc2nc3nc(C)cc(C)n3c2Br)n1	6	4	-1	-4	-122	-390	.	.
Cc1cc(NS(=O)(=O)c2ccc(NC(=O)C(C)Oc3ccccc3Cl)cc2)no1 (stereo not given)	0	0	-1	36*	-3	-5	19	3
O=C(CCN1C(=O)/C(=C\c2cccs2)SC1=S)Nc1nccs1	3	0	-8	3	-4	-10	.	.
O=C(O)CN1C(=O)/C(=C\c2ccccc2OCc2ccc(F)cc2)SC1=S	3	0	4	84*	-6	6	72*	31*	dCAG dye DR=i
O=C(NNC(=S)Nc1cccc2ccccc12)c1cccc(Br)c1	32	-3	4	66*	-5	-23	72*	36*
COc1cc([C@@H]2CC=C(C(=O)O)[C@H](c3cccc(Cl)c3)N2S(=O)(=O)c2ccc(C)cc2)cc(OC)c1OC	0	0	1	45*	-6	-3	45*	10*
Cc1ccc(C)c(S(=O)(=O)/N=C2\C=C(NS(=O)(=O)c3ccccc3)C(=O)c3ccccc32)c1	74*	-1	-3	67*	2	4	90*	69*
COc1ccc2nc(N3C(=O)C(O)=C(C(=O)c4ccco4)C3c3ccc(OC)c(OC)c3)sc2c1 (stereo not given)	.	2	.	56*	0	-12	69*	25*	dCAG dye DR=i
Cc1ccc(S(=O)(=O)Nc2nc(C)c(C(=O)NNS(=O)(=O)c3cc(C)ccc3C)s2)cc1	3	1	-4	54*	1	2	59*	22*
COc1cccc(-c2c(C(=O)N/N=C(\C)c3ccco3)nnn2-c2nonc2N)c1	5	0	-1	1	-5	-1	.	.
CCc1nnc(NS(=O)(=O)c2ccc(NC(=O)c3cccc(OC)c3)cc2)s1	1	0	-4	39*	0	7	27	5.5*
O=c1c2ccccc2nnn1Cc1ccco1	.	0	.	5	0	-6	.	.
O=C(O)CSC(C(=O)Nc1ccc(Br)cc1)c1ccc(Cl)cc1 (stereo not given)	1	0	-33	37*	0	1	24	5.4*
Cc1cc(/C=C2\SC(=S)NC2=O)c(C)[nH]1	24	0	-1	35*	1	-3	21	6.9*
COc1cc(C(C)=O)ccc1OCc1cc(C(=O)N(C)CCC2CCCCO2)no1 (stereo not given)	23	0	1	1	0	-6	.	.
Cc1ccc([C@H]2C(C(=O)O)=CC[C@@H](c3ccc4c(c3)OCO4)N2S(=O)(=O)c2ccc(C)cc2)cc1	2	1	5	63*	-3	-12	61*	22*
Cc1c(C)n(Cc2ccc(-c3ccccc3C(=O)O)cc2)c2ccc(C(=O)N[C@@H](C)c3ccc(Br)cc3)cc12	.	1	.	77*	0	5	77*	38*
Cn1c(=O)c2c(ncn2CC(=O)OCC(=O)Nc2ccc(F)cc2F)n(C)c1=O	0	0	-1	2	-4	-7	.	.
CCCCN(C(=O)c1ccc(N(C)S(=O)(=O)c2ccc(C)cc2)cc1)c1c(N)n(CC(C)C)c(=O)[nH]c1=O	.	0	-2	1	-8	2	.	.
SMILES	AHR activator	KLK7 zymogen act	NR3A LBD binder	rCAG RNA binder	ADAM17 inh	ADAM10 inh	rCAG binder conf	DNA CAG counter	others
Cc1ccc(C)c(N(CC(=O)NCCc2ccccc2)C(=O)CCC(=O)Nc2ccccn2)c1	9	0	-4	-3	-2	-2	.	.
CCc1nnc(NS(=O)(=O)c2ccc(NC(=O)C(c3ccccc3)c3ccccc3)cc2)s1	-2	0	-5	84*	-2	4	72*	34*	dCAG dye DR=9.2*
CN(C)C(=O)c1ccc(NC(=O)c2ccccc2Sc2ccccc2C#N)cc1	2	-1	-5	1	3	10	.	.
Cc1cccc(NC(=O)c2cc(S(=O)(=O)N(C)c3ccc(F)cc3)ccc2Cl)n1	3	1	2	-1	1	4	.	.
COc1ccc(NCc2nc3ccccc3n2CCOc2ccc(C)cc2)cc1	21	0	-2	-2	8	16	.	.
O=C(O)CN1C(=O)/C(=C\c2cc([N+](=O)[O-])ccc2OCc2ccccc2Cl)SC1=S	0	0	-5	86*	1	4	85*	54*
Cc1ccc(S(=O)(=O)N2[C@@H](c3ccc(Cl)cc3)C(C(=O)O)=CC[C@H]2c2ccc3c(c2)OCO3)cc1	-3	0	-2	54*	0	13	60*	23*
CCCCCCCCN1C(=O)[C@@H](CC(=O)NCC2CCCCC2)C[C@@]2(C(=O)OC)C1=C[C@H](C(C)(C)C)O[C@@H]2C	.	0	.	1	-1	-3	.	.
Cc1ccc([C@H]2C(C(=O)O)=CC[C@@H](c3ccc(C)cc3)N2S(=O)(=O)c2ccccc2C)cc1	0	0	5	75*	-3	2	62*	27*
O=C(O)c1ccc(Cl)c(S(=O)(=O)N(Cc2ccccc2)c2ccc(F)cc2)c1	0	0	1	54*	0	2	48*	13*
CC(C)CN(c1ccccc1)S(=O)(=O)c1nnc(NC(=O)c2ccco2)s1	-2	0	-1	48*	-3	8	48*	16*
CC(C)CSC1=NSC2=NC(=O)/C(=C\c3ccccc3)C(=N)N12	14	0	1	76*	-8	-9	39*	9.9*
O=C(O)/C(=C\c1ccc(F)cc1)c1ccc(-c2ccccc2)cc1	17	0	0	38*	0	0	40*	9.7*
